Only some compounds are listed: those with a hit (about 6% of all), similar ones and a draw of the others.
D1 antag: human D1 dopamine receptor antagonism; P21728; AID 504652; 3.2% of 360,000 active; activity change, negative = inhibition, % at 10 µM; HEK293 TREx D1 cells, calcium flux, dopamine EC80; hits give low values; in the data active means activity change below about -30%; further: on the % scale 0 is the no-effect control and ±100 the full control effect
Target sequence (P21728 whole entry, looked up): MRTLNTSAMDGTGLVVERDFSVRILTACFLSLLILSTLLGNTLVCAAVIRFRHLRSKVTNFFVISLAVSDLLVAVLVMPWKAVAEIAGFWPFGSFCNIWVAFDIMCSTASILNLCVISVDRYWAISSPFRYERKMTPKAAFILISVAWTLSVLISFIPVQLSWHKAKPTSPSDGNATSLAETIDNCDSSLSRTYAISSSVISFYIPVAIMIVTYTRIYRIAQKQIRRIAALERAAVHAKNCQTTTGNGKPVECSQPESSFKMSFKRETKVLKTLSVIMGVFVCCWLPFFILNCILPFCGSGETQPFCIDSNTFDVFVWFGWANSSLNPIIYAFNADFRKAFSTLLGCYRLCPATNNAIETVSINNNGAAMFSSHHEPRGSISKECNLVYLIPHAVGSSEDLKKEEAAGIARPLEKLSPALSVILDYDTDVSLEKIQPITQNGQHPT
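HEK293 T-REx cells expressing inducible, force-coupled D1 receptor; no-wash Ca dye, 30–90 min RT. Cmpd → 180 s read at 1 Hz → EC80 DA → 180 s read.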
D3 antag: antagonists of human D3 dopamine receptor. D3R cells, DiscoveRx beta-arrestin luminescence, antagonist mode; hits give low values. max response, negative = inhibition, %. 2.5% of 360,000 active. AID 652054; in the data active means max response below about -50%; inconclusive means no clear call, values can overlap the other calls; further: on the % scale 0 is the no-effect control and ±100 the full control effect
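Cells plated overnight at 1500 cells/well, then exposed to library compounds with dopamine controls for 90 minutes at 37 degrees C. DiscoveRx reagent added for 30–60 minutes at room temperature; luminescence read, quantitative HTS format.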
D1 PAM: enhances dopamine response at the human D1 receptor. 0.036% of 360,000 active. potentiation, % at 10 µM. P21728. HEK293 TREx D1 cells, calcium flux, dopamine EC20 potentiation; in the data active means potentiation above about 30%; further: 0% is about no effect
D1 ag: agonists of human D1 dopamine receptor. activation, % at 2 µM. HEK293 T-REx D1 cells, calcium flux, agonist mode. P21728. AID 504660. 1% of 360,000 active; in the data active means activation above about 30%; further: 0% is about no effect
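Agonism was scored from calcium flux recorded over 180 s (1 read/s) after pintool compound addition, following a 10-cycle baseline. Cells were inducible force-coupled HEK293 TREx D1, plated overnight at 30 C and loaded with no-wash calcium dye.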
DRD3 agonist: agonists of human D3 dopamine receptor | P35462 | max activation, % | 0.58% of 410,000 active | D3R DiscoveRx beta-arrestin cells, luminescence, 90 min; in the data active means max activation above about 30%; further: 0% is about no effect
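Agonist-mode cell screen: cells plated at 1500/well and incubated overnight at 37 °C, then exposed to library compounds for 90 min at 37 °C. Detection reagent was added for 30–60 min at room temperature, and luminescence was read.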
* marks the source's active call; other numbers are inactive results; ? = inconclusive; nt = not tested or not shown.

SMILES	D1 antag	D3 antag	D1 PAM	D1 ag	DRD3 agonist
CCOC(=O)c1c(C)[nH]c(C(=O)N/N=C/c2cccc(OC)c2)c1C	-21	10	-7	4	-3
CCCCc1cc2c(=O)c(C(=O)OC)c[nH]c2cc1OCc1ccccc1	nt	nt	nt	nt	11
Cc1ccc(OCC(=O)Nc2ccc(S(=O)(=O)N3CCN(C)CC3)cc2)cc1	-24	-2	-10	11	1
CCOC(=O)C1CCN(Cc2ccc(C(=O)OC)cc2)CC1	2	-53*	-3	-2	-33
OCCCNc1ncnc2c1cnn2-c1ccc(Cl)cc1	-36*	1	-11	16	3
CC(=O)Nc1ccc(OCC(O)CN2CCN(c3ccc(C)c(Cl)c3)CC2)cc1 (centres undefined)	-21	-144*	-8	20	-32
COc1cccc(NC(=O)Cn2c(=O)ccc3cc(S(=O)(=O)N4CCC(C)CC4)ccc32)c1	41	nt	0	4	-6
N#Cc1cccc(CN2CCC(=O)N([C@H](CO)Cc3ccccc3)CC2)c1	-45*	-9	6	-1	8
Cc1cc(C)n(C(C)CC(=O)Nc2cccc(C#N)c2)n1 (centres undefined)	-5	nt	-6	0	-9
CCc1ccc2c(c1)c(=O)c(C(=O)c1ccccc1)cn2CC(=O)Nc1ccc(C)c(Cl)c1	13	nt	0	2	-11
Cc1csc(NC(=O)c2cc3c(s2)CCCC3)n1	-44*	0	-12	11	0
COc1ccc(NC(=O)C23CC4CC(C2)CC(c2ccccc2)(C4)C3)c(OC)c1	5	5	15	5	32*
Cc1ccc(Cl)cc1-n1ncc2c(Nc3cccc(C)c3C)ncnc21	4	nt	-2	57*	3
Cc1onc(-c2ccccc2Cl)c1C(=O)NCc1cccnc1	13	12	3	-3	-3
OCCN1CCN(CCCN2c3ccccc3CCc3ccccc32)CC1	nt	-125*	nt	nt	-4
CS(=O)(=O)c1ccc([C@@H](O)[C@@H](CO)NC(=O)C(Cl)Cl)cc1	-10	-51*	3	-2	-25
COC(=O)c1sc(NC(=O)COc2ccc(C)cc2)nc1C	-8	21	0	-1	-4
Fc1ccc(-c2csc(=Nc3cccc(C(F)(F)F)c3)n2Cc2ccc3c(c2)OCO3)cc1	22	nt	-4	1	-7
COc1ccc(CNC(=O)C(=O)NCC(c2cccnc2)N2CCN(c3ccccc3)CC2)cc1 (centres undefined)	-6	nt	-1	4	3
Cc1oc2ccc(O)c(CN3CCN(C)CC3)c2c1C(=O)Nc1cccc(Cl)c1C	-9	nt	-2	6	-13
Cc1ccc(-n2c(-c3ccccc3)c[nH]c2=S)cc1	8	0	1	1	41*
COc1ccc(NS(=O)(=O)c2cc(NC(=O)c3ccco3)ccc2N2CCCC2)cc1	-13	-56*	2	0	-6
COCCCNCCCOc1ccc(C(C)(C)c2ccccc2)cc1	13	-22	0	9	-11
CCOc1cc2sc(N3CCC(C(=O)Nc4ccc(C)cc4)CC3)nc2cc1Br	-58*	nt	-4	1	-4
COc1ccc(S(=O)(=O)Nc2ccc3c(c2)OCCO3)cc1Cl	-32*	0	-8	18	-5
SMILES	D1 antag	D3 antag	D1 PAM	D1 ag	DRD3 agonist
O=C(Nc1cccc(C(F)(F)F)c1)c1cc(-c2ccc(Cl)cc2)on1	-14	nt	-2	2	-5
Cc1ccc(/C=C/c2onc(C)c2S(=O)(=O)N2CCC(C(=O)Nc3ccc(C)c(N(C)C)c3)CC2)cc1	-13	nt	-3	4	1
COc1ccc(CNC(=O)CN(C2CCCCC2)S(C)(=O)=O)cc1	-32*	-17	-9	2	-7
OC(CN1CCN(c2ccccn2)CC1)Cn1c2ccccc2c2ccccc21 (centres undefined)	-2	0	-2	10	0
COc1cc(Cl)c(C)cc1Nc1nc2ccccc2nc1NS(=O)(=O)c1ccccc1	12	nt	-2	13	-3
O=C(NC1CC(=O)N(c2cccc(F)c2)C1)c1ccc(S(=O)(=O)N2CCCCC2)cc1 (centres undefined)	nt	nt	-2	0	3
COc1cc(C(=O)Nc2ccccc2OCc2cc(=O)n3cc(C)sc3n2)cc(OC)c1OC	4	nt	-1	0	-1
CCOc1ccccc1OCCNC1CCCC1	3	-106*	-2	0	-7
O=C(COC(=O)c1ncc(Cl)c(Cl)c1Cl)NC1CCCCCC1	-44*	21	-2	1	0
Cc1ccccc1NC(=O)N1CCN(C/C=C/c2ccccc2)CC1	nt	16	-6	-1	-10
COc1cc(CNC(=O)Nc2nc(C(N)CCc3ccccc3)cs2)cc(OC)c1OC (centres undefined)	nt	0	nt	nt	-10
CSc1ccc2c(c1)C(N1CCN(C)CC1)Cc1ccccc1S2 (centres undefined)	-87*	-84*	-2	24	-81
Cc1ccc(S(=O)(=O)NC(C(=O)Oc2ccc3c(C(F)(F)F)cc(=O)oc3c2)c2ccccc2)cc1 (centres undefined)	-9	11	-6	57*	7
CCOc1ccc(Cl)cc1CNCCNCC(C)O (centres undefined)	3	-71*	-2	2	-33
O=C(NC(c1ccc(Cl)cc1)c1cnccn1)C1CCN(CCCOc2ccccc2)CC1 (centres undefined)	nt	-84*	nt	nt	-13
Cc1ccc(Nc2cc(C)c3c(O)cccc3n2)cc1C	-49*	-23	-18	35*	-5
COc1ccccc1N1CCN(CC(O)COc2ccc3c(c2)CCC3)CC1 (centres undefined)	-6	-67*	-12	14	-5
O=C(CSc1nc(-c2ccccc2)nc2c1CCCC2)c1ccc(F)cc1	2	nt	3	2	7
CC(C)Nc1ccc(Nc2ccnc3cc4ccccc4cc23)cc1	-26	-79*	-6	3	-26
COc1cc(/C=C/C(=O)OCC(=O)Nc2ccc([N+](=O)[O-])cc2)ccc1O	-14	-11	-1	31*	5
CCOC(=O)N1CCC(Nc2c(NCCN3CCN(Cc4ccccc4)CC3)c(=O)c2=O)CC1	-4	-18	1	1	1
Cc1ccc(-c2csc(/C(C#N)=C/c3ccccc3Cl)n2)cc1	8	nt	0	10	3
COc1ccc(NC(=O)c2c(-c3ccccc3)c(-c3ccccc3)nn(C)c2=O)c(OC)c1	10	nt	3	3	2
CCN1CC(CCN2CCOCC2)C(c2ccccc2)(c2ccccc2)C1=O (centres undefined)	nt	nt	nt	nt	3
O=C(c1ccccc1)c1cn[nH]c1-c1ccccc1O	3	-1	1	4	-1
CCCCN1CCc2nc(N3CCN(c4ncccn4)CC3)ncc2C1	3	nt	1	0	5
